Out of some 52,000 compounds screened, about 4,300 (8.3%) were called active. The full list was thinned out, with actives kept by preference. A number with no mark means an inactive call. Rule as the data show it: active = survival mostly below about 52% (no sharp cut-off); inactive = mostly above about 56%.
What follows are compounds tested on DeltatarO mutant (assay: growth inhibition of S. aureus wild type versus tarO mutant, primary screen, teichoic acid synthesis inhibitors, RN4220, OD600 (AID 463173)). Conditions: OD600, 18 h, hits give low values, screened at 18.75 µg/mL (by protocol).

Structure (SMILES) | survival
CCOC(=O)c1cnc(N2CCN(c3ccc(OC)cc3)CC2)c2ccccc12 | 97%
O=C(Nc1cc(-c2nc3cc(Cl)ccc3o2)ccc1Cl)c1cccs1 | 59%
COc1cccc(-c2nc(SCC(=O)NCC3CCCO3)c(-c3ccc(Cl)cc3)[nH]2)c1 (configuration not stated) | 63%
CC1=Nc2cc(C(=O)N3CCC(C)CC3)ccc2Sc2ccc(Cl)cc21 | 90%
Fc1ccc(-c2ccc(CNCCSc3nnnn3-c3ccccc3)o2)cc1Cl | 39% (active)
CCOC(=O)c1ccc(NC(=O)C(CC)Sc2nc3ncccc3o2)cc1 (configuration not stated) | 81%
COc1ccc(CCNC(=O)c2cc(=O)[nH]c3ccc(S(=O)(=O)N4CCCCC4C)cc23)cc1OC (configuration not stated) | 117%
CCOc1ccc(OCC)c(NC(=O)CN(C)S(=O)(=O)c2ccc3[nH]c(=O)oc3c2)c1 | 85%
COc1cc(OC)c(NC(=O)Nc2ccccc2OCc2cc(=O)n3cc(C)ccc3n2)cc1Cl | 103%
CCCN(CCC)C(=O)Cn1c(=O)n(-c2cccc(C(F)(F)F)c2)c(=O)c2c(C)c(C)sc21 | 44%
Cc1ccc(C(=O)Nc2ccc(F)cc2)cc1S(=O)(=O)N1CCCCCC1 | 69%
CCS(=O)(=O)c1nc(S(=O)(=O)c2ccc(C)cc2)c(NC)s1 | 102%
CCOc1ccc(-n2cc(-c3ccccc3)c3c(NCc4ccc(F)cc4)ncnc32)cc1 | 95%
O=C(Cn1ncc2c(=O)oc3ccccc3c21)N1CCN(c2ccc(Cl)cc2)CC1 | 93%
Cn1c(=O)c2c(-c3ccc(Br)cc3)n(CCc3ccccc3)cc2n(C)c1=O | 89%
CC(=O)Nc1cccc(NC(=O)CCn2cnc3cc(C)c(C)cc32)c1 | 62%
CCOC(=O)c1noc2ncn(CC(=O)Nc3ccc(F)cc3Cl)c(=O)c12 | -5% (active)
CCCN(C(=O)Cc1nc(-c2ccc(OC)cc2)no1)c1ccccc1C | 85%
CCN(CC)c1cc(C)c2cc(NC(=O)c3ccc(F)cc3Cl)ccc2n1 | 39% (active)
Cc1cccc(N(C)C(=O)Cn2cnc3nc4c(cc3c2=O)CCCC4)c1 | 17% (active)
Cc1ccc(Cl)cc1N1CCN(c2ncnc3onc(C)c23)CC1 | 52% (active)

Structure (SMILES) | survival
Cc1cc(OCCn2c(CCNC(=O)C3CCCCC3)nc3ccccc32)ccc1Cl | 87%
CCc1cc(=O)[nH]c(SCc2nc(-c3ccc(C(F)(F)F)cc3)no2)n1 | 32% (active)
COc1ccc(-c2cc(C(F)(F)F)nc(SCC(=O)NCc3ccc(OC)c(OC)c3)n2)cc1 | 60%
COc1ccc(CNC(=O)c2cc3c(=O)oc4ccc(C)cc4c3s2)c(OC)c1 | 86%
COc1cc(OC)cc(C(=O)Nc2ccc(-c3nc4ccccc4s3)c(C)c2)c1 | 117%
COc1ccc(Cn2ccc3nc(C)c(C(=O)Nc4ccc(OC)cc4)cc3c2=O)cc1 | 89%
CCOC(=O)c1c(Nc2cccc(C(=O)OC)c2)nnc(-c2ccccc2)c1-c1ccccc1 | 16% (active)
Cc1ccccc1Nc1c(-c2ccc(N3CCOCC3)cc2)nc2ccccn12 | 41% (active)
O=C(CSc1nc(-c2ccccc2F)nc2cc(=O)[nH]n12)Nc1cccc(C(F)(F)F)c1 | 69%
O=C(CSCc1ccccc1Cl)N/N=C/c1ccco1 | 101%
CC(C)CN1C(=O)c2ccc(Br)cc2C1=O | 67%
CC(=O)c1ccc(N2CCN(c3nc4ccccc4c4nc(-c5cccc(C)c5)nn34)CC2)cc1 | 41% (active)
Cc1ccc(C2=NNC(c3cccnc3)=Nc3ccc(F)cc32)o1 | 96%
Cc1cccc(CN2C(=O)c3ccccc3S(=O)(=O)c3ccc(C(=O)NC4CCCCC4)cc32)c1 | 79%
COCCNc1oc(-c2ccc(COc3ccc(OC)cc3)o2)nc1C#N | 79%
COc1ccc(C2C=C(c3ccccc3)Nc3nc(NC(=O)/C=C/c4ccccc4Cl)nn32)cc1 (configuration not stated) | 96%
Cc1ccc(-c2nn3c(-c4ccccc4)nnc3c3ccccc23)cc1 | 86%
CC(C)CCNC(=O)Nc1ccc2c(c1)N(Cc1ccccc1)C(=O)c1ccccc1S2 | 79%
COc1ccc(Br)cc1CNC(=O)C1COc2ccccc2C1 (configuration not stated) | 49%
Cc1ccc(C)c(NC(=O)c2nnn(CC(=O)Nc3cccc(C)c3C)c2N)c1 | 98%
Cn1c(=O)c2[nH]c(=S)[nH]c2n(C)c1=O | 103%

Structure (SMILES) | survival
COc1ccc(-c2nc3ccccc3s2)cc1NC(=O)c1ccccc1F | 151%
Cc1cc(C)n(C(=O)CNC(=O)Cc2ccccc2)n1 | 89%
CCOc1ccc(S(=O)(=O)N(CC(=O)NCCc2ccc(OC)cc2)c2ccccc2)cc1 | 92%
CCc1c(CN2CCN(c3cccc(C)c3C)CC2)csc1C | 76%
COc1cccc(NC(=O)CCN2CCN(CCO)CC2)c1 | 158%
CCNC(=O)C1CCCN(c2nn3cc(-c4ccc(C)cc4)nc3s2)C1 (configuration not stated) | 74%
Cc1ccc2c(c1)c(N1CCCC1=O)c(C(=O)Nc1ccc(F)cc1F)n2C | 71%
COC(=O)c1ccc(Cl)cc1NC(=O)N1CCCn2nc(C)cc21 | 94%
CC(=O)Nc1ccccc1-c1nc2ccccc2n(C(C)C(=O)Nc2cccc(C)c2C)c1=O (configuration not stated) | 100%
Cc1onc(-c2ccccc2Cl)c1C(=O)Oc1ccccc1F | 76%
CCOc1ccc(CNCc2c(C(=O)O)n(Cc3ccc(C)cc3)c3cc(C)ccc23)cc1 | 12% (active)
CCC1=NN(C(=O)c2ccccc2O)C(O)(c2ccccc2)C1 (configuration not stated) | 1% (active)
Cc1ccc(-c2noc(-c3nnn(CC(=O)Nc4cc(Cl)ccc4C)c3N)n2)cc1 | 80%
O=C(Nc1ccc(F)c(Cl)c1)c1ccc2c(Cl)c3c(nc2c1)CCCC3 | 118%
COc1ccc(N2CCN(C(=O)c3cccn3-c3nnc(N4CCCC4)s3)CC2)cc1 | 101%
COc1ccccc1N1CCN(c2nc(-c3ccc(C)cc3)nc3ccccc23)CC1 | 83%
Cc1ccc(OCCCCn2cnc3ccccc32)cc1 | 11% (active)
COc1ccc(NC(=O)c2oc3c(c2C)-c2nn(Cc4ccccc4Cl)cc2CC3)cc1OC | 53% (active)
O=c1c(=O)n(Cc2c(F)cccc2Cl)ccn1Cc1ccccc1 | 82%
COC(=O)c1ccccc1NC(=O)c1nc(SCc2ccccc2C)ncc1Cl | 79%
